Screening results: PubChem BioAssay, National Center for Advancing Translational Sciences (NCATS)
In the library only some 21% were active in any assay of this set; here they are far more common.
HCV inh – qHTS Assay for Inhibitors of Hepatitis C Virus (HCV). Huh7.5.1 HCVcc-Cre infection, luciferase reporter, 44 h. Potency, µM (highest dose often 41.8 µM), actives largely listed as inhibitors. 3.4% of 340,000 active
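After 44 h co-culture of compound, cells and HCVcc-Cre (~0.5 moi), substrate is added for 15 min at room temperature and luciferase measured over 15 sec. Cells were seeded at 1,000/well and pre-cultured 4 h.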
Shiga toxin inh – A qHTS for Small Molecule Inhibitors of Shiga Toxin. inhibition, % at 38.7 µM. 9.2% of 290,000 active. Vero cells, Shiga toxin protein synthesis inhibition reporter; in the data active means inhibition mostly above about 28%, no sharp cut-off; inactive means mostly below about 43%
Pf growth 96h – Primary qHTS for delayed death inhibitors of the malarial parasite plastid, 96 hour incubation. P. falciparum luciferase reporter growth, 96 h. Potency, µM (top dose mostly 28.7 µM), most hits filed as inhibitors. 6.9% of 320,000 active
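96 h incubation, 37 C, 5% CO2, of luciferase-reporter P. falciparum-infected RBCs (2% hematocrit, 0.05% parasitemia final) with test compounds; endpoint luminescence.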
Pf growth 48h – Primary qHTS for delayed death inhibitors of the malarial parasite plastid, 48 hour incubation; P. falciparum luciferase growth in erythrocytes, 48 h; Potency, µM (titrated, usually from 28.7 µM), usual class: inhibitors; 5.9% of 310,000 active; AID 504832, 2011
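Cell-based growth assay: transgenic P. falciparum expressing firefly luciferase, cultured in red cells within RPMI 1640 containing 0.5% w/v Albumax, 24 mM bicarbonate and gentamycin. A drop in luciferase activity indicates inhibition.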
AMA1-RON2 inh – qHTS for Inhibitors of AMA1-RON; Towards Development of Antimalarial Drug Lead: Primary Screen; Plasmodium falciparum AMA1 (3D7) - RON2 peptide interaction; AlphaScreen AMA1-biotinylated RON2 peptide binding; Potency, µM (top dose mostly 58.2 µM), actives largely listed as inhibitors; 0.2% of 360,000 active; AID 720542, 2013; further: nearly all actives have a fitted effect of over 45% in size
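AMA1 (3D7) with his tag at 25 nM final met compounds first, then biotinylated RON2 peptide at 25 nM; detection used donor plus acceptor beads, 10 µg/mL apiece, read by AlphaScreen after 30 min at room temperature.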
CHX counter – Cycloheximide Counterscreen for Small Molecule Inhibitors of Shiga Toxin | cell reporter, cycloheximide protein synthesis inhibition counterscreen | max response, % | 12% of 300,000 active | AID 2314, 2010; in the data active means max response mostly above about 13%, no sharp cut-off; inactive means mostly below about 14%; further: read at 38.3 µM for the half of the compounds with a filed dose
Large screens that a line does not name were inactive. Unless noted, the call rests on the fitted dose curve; in most records, active means well fitted curve in the direction sought with a large enough effect; inconclusive means small, poorly fitted or top-dose-only effect, or another doubt; inactive means no such curve, though single readings can be large; an effect the other way counts as inactive or inconclusive.

N#CCNc1ccc([N+](=O)[O-])cc1C#N	none
CC1CCN(C(=O)c2ccc(NC(=O)C3CCCO3)cc2)CC1 (stereo unspecified)	Pf growth 96h 15µM
OCCN1CCN(c2ncnc3c2ncn3[C@H]2CN(Cc3cccc(C(F)(F)F)c3)C[C@@H](CO)O2)CC1	none (no result: HCV inh, Shiga toxin inh, Pf growth 96h, Pf growth 48h, CHX counter)
CC(C)c1ccc(NC(=O)c2snc3ccc(Cl)cc23)cc1	HCV inh inconclusive, Shiga toxin inh 74, CHX counter 39
Cn1c(=O)n(C)c2cc(NC(=O)c3ccc(F)cc3)ccc21	none
NNc1nc(-c2ccccc2Cl)nc2sc3c(c12)CCCC3	HCV inh inconclusive, Shiga toxin inh 52, Pf growth 96h inconclusive, Pf growth 48h inconclusive, CHX counter 46
COc1ccc(CN2CSC(=S)N(Cc3ccc(OC)cc3)C2)cc1	Pf growth 96h inconclusive, Pf growth 48h 12µM
CC(=O)NC(c1ccccc1)c1nc(-c2cccc(CO)c2)cs1 (stereo unspecified)	none (no result: HCV inh, Shiga toxin inh, Pf growth 96h, Pf growth 48h, CHX counter)
CC[C@]12c3[nH]c4ccc(Cl)cc4c3CCN1C(=O)[C@@H](CC(=O)NCCCn1ccnc1)C[C@@H]2C(=O)N1CCN(C(=O)c2ccco2)CC1	none (no result: Shiga toxin inh, Pf growth 96h, Pf growth 48h, CHX counter)
Cc1ccc(Oc2ncccc2C(=O)NCC(=O)O)cc1	none
COc1ccc(CCNc2nc(-c3ccc(O)cc3)cs2)cc1OC	HCV inh inconclusive, Pf growth 96h 10.4µM, Pf growth 48h inconclusive
COc1ccccc1C1CCCN1Cc1nc(-c2ccc(C)s2)oc1C (stereo unspecified)	HCV inh inconclusive, Pf growth 48h 4.7µM
COc1ccc(Nc2c(-c3ccco3)nc3ccc(C)cn23)cc1	Pf growth 96h inconclusive, Pf growth 48h inconclusive, CHX counter 31
Cn1c(SCC(=O)NNC(=O)c2ccccc2)nnc1C1CC1	none
CCOP(=O)(OCC)C(NC(=O)Nc1ccc(Cl)cc1)c1ccccc1 (stereo unspecified)	Pf growth 48h inconclusive
CN(Cc1ccc(F)cc1)C(=O)CCc1nnc(-c2ccccc2)o1	Shiga toxin inh 108, Pf growth 96h 8.3µM, CHX counter 47
Cc1ccc(Nc2nc(/N=C/N(C)C)n[nH]2)cc1C	Shiga toxin inh 86, CHX counter 51
CCC(CC)c1nnc(NC(=O)C2=NNC(=O)CC2)s1	none
COP(=O)(OC)C(NC(=O)Nc1ccccc1)c1ccccc1 (stereo unspecified)	none
O=Cc1cccn1-c1c(C(=O)O)cnn1-c1ccccc1	Pf growth 96h 10µM
COc1cc(C=NOC(=O)Nc2ccccc2)cc(OC)c1OC	none (no result: Shiga toxin inh, Pf growth 96h, Pf growth 48h, CHX counter)
Cc1occc1C(=O)N/N=C/c1ccc(Br)s1	Shiga toxin inh 63.0, CHX counter 42.3
COc1ccc(Nc2cc(C)nc3ncnn23)cc1	none (no result: Shiga toxin inh, Pf growth 96h, Pf growth 48h, CHX counter)
O=C1c2ccccc2C(=O)N1CCSc1nncs1	none
Cc1ccc(NC(=O)c2ccc3nc[nH]c3c2)c(O)c1	Shiga toxin inh 74, CHX counter 33
CCc1ccc(NC(=O)CSc2nc(NS(=O)(=O)c3ccccc3)cc(=O)[nH]2)cc1	HCV inh inconclusive, Pf growth 96h 4.1µM, Pf growth 48h inconclusive
O=C(Nc1ccccc1F)c1ccc([N+](=O)[O-])s1	HCV inh inconclusive, Pf growth 96h 4.1µM, Pf growth 48h 10µM, CHX counter 38
Cn1c(N)c(C(=O)COC(=O)COc2ccc3ccccc3c2)c(=O)n(C)c1=O	none
O=C(c1nc[nH]c1C(=O)N1CCN(c2ccccc2)CC1)N1CCN(c2ccccc2)CC1	HCV inh 3.5µM, AMA1-RON2 inh inconclusive (no result: Shiga toxin inh, CHX counter)
Cc1occc1C(=O)Nc1nnc(-c2cccs2)s1	Shiga toxin inh 107, CHX counter 34
C=CCN(C(=O)CN1CCCCC1)c1nc(-c2ccccc2)cs1	Pf growth 48h inconclusive
CCC(C)(C)NC(=O)C(c1cccc(OC)c1)N(C(=O)CNC(=O)c1cccs1)c1cccnc1 (stereo unspecified)	Pf growth 48h inconclusive
COc1ccc(S(=O)(=O)N(C)C[C@H]2Oc3c(NC(=O)Nc4c(C)noc4C)cccc3C(=O)N([C@@H](C)CO)C[C@H]2C)cc1	none (no result: Shiga toxin inh, Pf growth 96h, Pf growth 48h, CHX counter)
CC1=CC(C)(C)Nc2ccc(OC(=O)CN3C(=O)c4cccc5cccc(c45)C3=O)cc21	HCV inh inconclusive, Pf growth 96h inconclusive, Pf growth 48h 7.4µM, AMA1-RON2 inh inconclusive
CN(Cc1cnn(C)c1)Cc1nc(C(c2ccccc2)c2ccccc2)no1	Pf growth 48h inconclusive
C/C(=N\NC(=O)c1cccc(N/N=C(\C)c2ccccc2)c1)c1ccccc1	HCV inh inconclusive, Shiga toxin inh 144.5, Pf growth 48h inconclusive, CHX counter 71.8
Fc1ccc(/C=N/NC(=S)Nc2ccc(Cl)cc2)cc1F	CHX counter 22
CN(C(=O)COC(=O)c1cc(-c2ccc(Cl)s2)nc2ccccc12)C1CCS(=O)(=O)C1 (stereo unspecified)	HCV inh 10µM
Cc1cc(C)cc(NC(=O)Nc2ccc3c(c2)N(C)C(=O)CS3)c1	Pf growth 96h inconclusive (no result: Pf growth 48h)
COc1ccc(Cc2nnc(N/N=C/c3ccc(O)cc3)[nH]c2=O)cc1OC	HCV inh 0.891µM, Pf growth 96h 13.1µM, Pf growth 48h 9.28µM, AMA1-RON2 inh inconclusive
O=C(CSc1ccc(-c2ccccn2)nn1)Nc1ccc(F)c(F)c1	HCV inh 10µM
COc1cc(NC(=S)N2CCN(S(=O)(=O)c3ccccc3)CC2)cc(OC)c1	Pf growth 48h inconclusive
CCOc1ccccc1NC(=O)/C=C/C(N)=O	none (no result: Pf growth 48h)
CN1c2ccccc2C(=O)C(=C2SCCCS2)S1(=O)=O	CHX counter 25
CN(Cc1cnn(C)c1)Cc1nc(COc2ccccc2)no1	CHX counter 14
CSc1nc(N)n2nc(-c3ccccc3)cc2n1	Shiga toxin inh 70, CHX counter 37
COC(=O)[C@@]12C[C@@H](CC(=O)NCCCN3CCCC3=O)C(=O)N(Cc3ccc4c(c3)OCO4)C1=CCC(C)(C)C2	none (no result: HCV inh, Shiga toxin inh, Pf growth 96h, Pf growth 48h, CHX counter)
Cc1nn(-c2ccccc2)c(Cl)c1CN(C(=O)CCl)c1cccc2ccccc12	HCV inh inconclusive, Pf growth 96h inconclusive, Pf growth 48h 3.7µM, CHX counter 12.0
CC1CCC(C(O)(C(=O)c2ccccc2)c2ccccc2)C(=O)C1 (stereo unspecified)	none (no result: HCV inh, Shiga toxin inh, Pf growth 96h, Pf growth 48h, CHX counter)
Cc1nc(SCC(=O)N2CCCCCC2)[nH]c(=O)c1C	none (no result: Shiga toxin inh, CHX counter)
COc1ccc(NC(=O)c2cc(CC(C)C)on2)cc1OC	Shiga toxin inh active, Pf growth 96h inconclusive, CHX counter 42
CCC(=O)Nc1ccc(-c2csc(C)n2)cc1	CHX counter 23
COc1cc2c(cc1NC(=S)Nc1cccc(C)c1)oc1ccccc12	HCV inh 8.9µM (no result: Pf growth 96h)
